Reference: PubChem BioAssay (NCATS)
Results filed as inconclusive are left out. Calls of active or inactive are those of the source. Calls come from the whole dose curve; as a rule, active = well fitted cell-killing curve with a large enough effect; inconclusive = small, poorly fitted or top-dose-only effect; inactive = flat fitted curve, though single readings scatter.

Experiment: qHTS of pediatric cancer cell lines to identify multiple opportunities for drug repurposing: Primary screen for BT-12 cells (AID 1347101); note: nearly all actives have a fitted effect of over 25% in size;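 for activity change, negative = cytotoxic: plate controls were DMSO for no effect and bortezomib positive control for full effect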
Settings: BT-12 viability, CellTiter-Glo luminescence, 48 h; series mostly up to 57.3 µM; activity change, negative = cytotoxic: at the top concentration
From the text: Drug repurposing or repositioning has been offered as a strategy for drug development in oncology programs. This approach has special potential for childhood cancers and other rare or orphan diseases, where the expected return on new drug development has been a disincentive to pharmaceuticals.
In this project we exploit the poly-pharmacology of drugs to discover new indications via phenotypic screening of a panel of 19 well-characterized cell lines derived from solid tumors seen in children and adolescents. The goal is to identify approved drugs with previously unrecognized anticancer properties that has the potential to reveal new mechanisms and biological processes involved in carcinogenesis or drug resistance. We employed a titration-based paradigm (quantitative high-throughput screening or qHTS), where all compounds were tested at multiple concentrations for their effect on cell viability. Concentration-response curves (CRCs) were derived directly from the primary screen, and both potency and efficacy values were used to identify compounds with robust bioactivity profiles. We screened the NIH Chemical Genomics Center (NCGC) Pharmaceutical Collection (NPC) and Mechanism Interrogation Plate (MIPE) small molecule collections of approved and investigational compounds against these cell lines; and measured metabolically active cells after 48 hours of compound treatment as a proxy for cell viability.
Assay Submitter: Nathalia J. Martinez, National Center for Advancing Translational Sciences, National Institutes of Health, Rockville, MD, USA; email: natalia.martinez@nih.gov
[1] Shen, M et al. Quantitative high-throughput phenotypic screening of pediatric cancer cell lines identifies multiple opportunities for drug repurposing. Oncotarget 2017 Dec 19;9(4):4758-4772. PMID 29435139.
The cells were obtained from University of North Carolina (UNC), Pediatric Preclinical Testing Program (PPT), and Coriell Institute (CI).
qHTS cell viability assay:
Cells were assayed in growth media at a density of 500-1,000 cells/well. Five microliters of cells were dispensed into 1,536-well, white, solid-bottom, TC-treated plates (Greiner Bio One) using a multidrop dispenser and incubated at 37 degrees C, 5% CO2, under a humidified atmosphere for 5 hours. Twenty-three nanoliters of compounds and controls (neutral control DMSO or positive control bortezomib at final concentration of 2.3 µM) were subsequently transferred by Kalypsys pintool. For primary screens, the MIPE collection was tested at 11-point dilutions (final concentrations range from 0.78 nM to 46 µM) and the NPC collection at 8-point dilutions (final concentrations range from 0.59 nM to 46 µM). Compounds tested in follow-up screens were assayed at 11-point dilutions. Cells were incubated for 48 hours, followed by addition of 3 µL of CellTiter-Glo (Promega). After a 15 min incubation at room temperature, samples were analyzed for luminescence intensity using a ViewLux High-throughput CCD imager equipped with clear filters.
Potency is the fitted concentration of half-maximal effect.

Row | SMILES | activity change, negative = cytotoxic | Potency
1 | CN=C(NC#N)Nc1ccc(C2=NNC(=O)CC2C)cc1 (stereo not given) | 3.01% (inactive) | 
2 | Cc1c(C(N)=O)cc([N+](=O)[O-])cc1[N+](=O)[O-] | 1.28% (inactive) | 
3 | CCCCCCCCCCCCCCCCOP(=O)([O-])OCC[N+](C)(C)C | -1.11% (inactive) | 
4 | Cc1ccc(C(=O)C(C)CN2CCCCC2)cc1 (stereo not given) | 0.432% (inactive) | 
5 | Cc1cc(O)c(C(C)C)cc1Cl | 9.8% (inactive) | 
6 | N[C@H](Cc1c[nH]c2ccccc12)C(=O)O | 7.21% (inactive) | 
7 | CC(C)NC[C@@H](O)COc1cccc2ccccc12 | -11% (inactive) | 
8 | CN(C)C(=S)SC(=S)N(C)C |  | 1.23 µM (active)
9 | COC(=O)CCc1ccc(OCC(O)CNC(C)C)cc1 (stereo not given) | -4.56% (inactive) | 
10 | Cc1cc2c(cc1CC(=O)c1sccc1S(=O)(=O)Nc1onc(C)c1Cl)OCO2 | 2.45% (inactive) | 
11 | CCCCOc1cc(C(=O)NCCN(CC)CC)c2ccccc2n1 | -14.6% (inactive) | 
12 | O=C(CCCN1CCC(O)(c2ccc(Br)cc2)CC1)c1ccc(F)cc1 | -27.6% (inactive) | 
13 | NCCCC[C@H](N[C@@H](CCc1ccccc1)C(=O)O)C(=O)N1CCC[C@H]1C(=O)O | 15.2% (inactive) | 
14 | CCCCC(CC)CN=C(N)NC(N)=NCCCCCCN=C(N)NC(N)=NCC(CC)CCCC (stereo not given) |  | 2.46 µM (active)
15 | CC(=O)CC(c1ccc([N+](=O)[O-])cc1)c1c(O)c2ccccc2oc1=O (stereo not given) | -5.89% (inactive) | 
16 | C[C@@H]1C[C@H]2[C@@H]3C[C@H](F)C4=CC(=O)C(Cl)=C[C@]4(C)[C@@]3(F)[C@@H](O)C[C@]2(C)[C@@]1(O)C(=O)CO | -1.77% (inactive) | 
17 | CN(C)CCOc1ccccc1Cc1ccccc1 | -13.3% (inactive) | 
18 | COc1cc(/C=C/C(=O)O[C@H]2CC[C@]34C[C@]35CC[C@]3(C)[C@@H]([C@H](C)CCC=C(C)C)CC[C@@]3(C)[C@@H]5CC[C@H]4C2(C)C)ccc1O | -10.5% (inactive) | 
19 | O=C(O)CCCCC(=O)O | 12% (inactive) | 
20 | O=C(N/N=C/c1ccccc1O)c1ccncc1 |  | 6.17 µM (active)

Row | SMILES | activity change, negative = cytotoxic | Potency
21 | CNC(=O)CN(CCN(CCN(CC(=O)[O-])CC(=O)NC)CC(=O)[O-])CC(=O)[O-].O.[Gd+3] | 11.1% (inactive) | 
22 | COc1c2occc2c(OC)c2c(=O)cc(C)oc12 | 9.7% (inactive) | 
23 | Cc1nc2n(c(=O)c1CCN1CCC(c3noc4cc(F)ccc34)CC1)CCC[C@H]2O | 2.75% [at 20.1 µM] (inactive) | 
24 | CN1C(CCl)Nc2cc(Cl)c(S(N)(=O)=O)cc2S1(=O)=O (stereo not given) | 2.49% (inactive) | 
25 | c1ccc(CNCCNCc2ccccc2)cc1 | 1.31% (inactive) | 
26 | Cc1c(N(C)CS(=O)(=O)O)c(=O)n(-c2ccccc2)n1C | 15.4% (inactive) | 
27 | O=C1c2ccccc2C(=O)C1c1ccccc1 | 15% (inactive) | 
28 | Nc1nc2ncc(CNc3ccc(C(=O)N[C@@H](CCC(=O)O)C(=O)O)cc3)nc2c(=O)[nH]1 | 19.5% (inactive) | 
29 | CCCCC(=O)O[C@]1(C(=O)CO)CC[C@H]2[C@@H]3CCC4=CC(=O)CC[C@]4(C)[C@H]3[C@@H](O)C[C@@]21C | 4.01% (inactive) | 
30 | C[C@]12CC[C@@H]3c4ccc(O)cc4CC[C@H]3[C@@H]1C[C@@H](O)[C@@H]2O | -9.27% (inactive) | 
31 | COc1cccc(OC)c1C(=O)N[C@@H]1C(=O)N2[C@@H]1SC(C)(C)[C@@H]2C(=O)O | 13.8% (inactive) | 
32 | O=c1[nH]c(=O)n([C@H]2C[C@H](O)[C@@H](CO)O2)cc1C(F)(F)F |  | 13.8 µM (active)
33 | Cc1cccc(C)c1NC(=O)CN1CCN(CCCC(c2ccc(F)cc2)c2ccc(F)cc2)CC1 | 4.37% (inactive) | 
34 | C[C@]12C=CC(=O)C=C1CC[C@@H]1[C@@H]2[C@@H](O)C[C@@]2(C)[C@H]1CC[C@]2(O)C(=O)CO | 0.566% (inactive) | 
35 | CN=C(NC#N)NCCSCc1csc(N=C(N)N)n1 | 8.1% (inactive) | 
36 | CCN1CCCC1=O | 11.8% (inactive) | 
37 | C[C@H]1[C@H](NC(=O)/C(=N/OC(C)(C)C(=O)O)c2csc(N)n2)C(=O)N1S(=O)(=O)O (stereo in doubt) | 10% (inactive) | 
38 | COc1cc(C(=S)N2CCOCC2)cc(OC)c1OC | 3.33% (inactive) | 
39 | Oc1cc(O)c2c(c1)O[C@H](c1ccc(O)c(O)c1)[C@H](O)C2 | 9.91% (inactive) | 
40 | COc1cc(-c2ccc(=O)[nH]n2)ccc1OC(F)F | -2.49% (inactive) | 
